Assay results reported in PubChem BioAssay AID2546 (National Center for Advancing Translational Sciences (NCATS), 2010).
Hit rate of the full screen: of about 310,000 compounds, about 11,000 (3.5%) were called active. Another 8% or so got no clear call; they are omitted. Calls come from the whole dose curve; as a rule, active = well fitted inhibition curve with a large enough effect; inconclusive = small, poorly fitted or top-dose-only effect, or effect the other way; inactive = flat fitted curve, though single readings scatter. The list comes from a sample in which actives are over-represented; it also holds similar structures and randomly drawn compounds. Entries that show only a call come without a potency.

Experiment: VP16 counterscreen qHTS for inhibitors of ROR gamma transcriptional activity;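 note: Gal4-VP16 expression switched on by copper sulfate through the metallothionein promoter; nearly all actives have a fitted effect of over 50% in size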
Details: Drosophila S2 Gal4-VP16 UAS-luciferase, luminescence, 20 h; series mostly up to 53.6 µM
Potency is the fitted concentration of half-maximal effect.

Row | Compound | Potency
1 | C/C(=N\NC(=O)c1ccoc1C)c1ccccc1O | 0.708 µM (active)
2 | O=C(N/N=C/c1ccc(O)cc1)/C(=C/c1ccc([N+](=O)[O-])cc1)NC(=O)c1ccccc1 | inactive
3 | C[n+]1ccc(C(=O)NCc2ccccc2)cc1 | inactive
4 | CN(C)c1ccc(/C=C/C(=O)c2ccc(C(C)(C)C)cc2)cc1[N+](=O)[O-] | inactive
5 | O=C(O)c1ccc2c(=O)n3c(nc2c1)/C(=C/c1ccc(OC(F)F)cc1OC(F)F)CC3 | inactive
6 | CC(C)(C)NC(=O)NC(=O)COC(=O)C1c2ccccc2Oc2ccccc21 | inactive
7 | O=C(NCc1ccccn1)Nc1ccc(F)cc1 | inactive
8 | O=C(CSc1ccc(-c2ccc(Br)cc2)nn1)NCC1CCCO1 (stereo not given) | inactive
9 | O=C(Nc1sc2c(c1C(=O)O)CCC2)c1ccccc1F | inactive
10 | Cc1ccc(/C=N/NC(=O)Cn2nc(C)c(Br)c2C)o1 | inactive
11 | Cc1cc(C(C)(C)C)n2nc(C)c(-c3ccccc3)c2n1 | inactive
12 | CCOC(=O)[C@@H]1[C@H]2COc3ccc(Br)cc3[C@H]2N2C(=O)N(c3ccc(Cl)cc3)C(=O)[C@@]12C | inactive
13 | COc1cccc(C(=O)CC(=O)C(=O)Nc2ccc([N+](=O)[O-])cc2C)c1 | inactive
14 | CC1CCCCN1S(=O)(=O)c1ccc(C(=O)Nc2nnc(-c3cccs3)o2)cc1 (stereo not given) | 0.891 µM (active)
15 | O=C1/C(=C\c2ccsc2)NC(=S)N1c1ccccc1 | 22.4 µM (active)
16 | O=C(Nc1ccc(O)cc1)c1ccc(NC(=O)c2ccco2)cc1 | inactive
17 | CCc1cccc(CC)c1NC(=S)Nc1ccc2cn[nH]c2c1 | inactive
18 | Cc1cc(-c2n[nH]c(=S)n2-c2ccc(C)c(C)c2)no1 | inactive
19 | O=C(/C=C/Sc1ncn[nH]1)c1ccc(Cl)cc1 | 4.47 µM (active)
20 | COC(=O)[C@H](Cc1ccccc1)NC(=O)Nc1ccc(OC)cc1 | inactive
21 | CCOc1cccc(/C=N/N2C(=O)CSC2=S)c1O | 12.6 µM (active)
22 | CNC[C@H](CC1CCCCC1)NC[C@H](NCCC1CCCC1)[C@H](C)O | inactive

Row | Compound | Potency
23 | CCOc1cc(NC(=O)c2ccccc2C(=O)O)c(OCC)cc1NC(=O)c1ccccc1F | inactive
24 | O=C(NCCNc1ccc([N+](=O)[O-])cc1Cl)c1ccccc1F | inactive
25 | Fc1ccc2[nH]c3c(N4CCN(Cc5ccc6c(c5)OCO6)CC4)ncnc3c2c1 | 7.08 µM (active)
26 | CCN1C(=NCC(C)C)N[C@@H](CCc2ccccc2)[C@H](C(=O)NCC(C)C)[C@H]1C | inactive
27 | Cc1cc(N/C=C\C(=O)c2ccc(Cl)c(Cl)c2)no1 | inactive
28 | CC(=O)Nc1nc2ccccc2n1Cc1ccc(C)cc1 | 2.51 µM (active)
29 | O=C(N/N=C/c1c[nH]c2ccccc12)c1cc2ccccc2o1 | inactive
30 | CCCc1ccc(OCCNC(=O)c2ccccc2Br)cc1 | inactive
31 | O=C(Nc1ccccc1)Nc1nc2ccccc2s1 | inactive
32 | CN(C)CCNC(=O)c1[nH]nc2c1CCc1ccccc1-2 | inactive
33 | COc1ccc(CC(=O)NCC(=O)N/N=C/c2cc(Br)ccc2OC)cc1 | inactive
34 | COc1cc(/C=N/Nc2nc3ccccc3s2)ccc1O | inactive
35 | COc1ccc(/C=N/NC(=O)Nc2ccc3nsnc3c2)c(OC)c1 | inactive
36 | C/C(=N\NC(=S)NC(C)C)c1ccc(C(C)(C)C)cc1 | 3.98 µM (active)
37 | Cc1ccc(Cn2c(NC(=O)c3ccco3)nc3ccccc32)cc1 | 1.58 µM (active)
38 | COc1ccccc1C(=O)N/C(=C/c1ccco1)C(=O)Nc1ccc(C(=O)O)cc1 | inactive
39 | O=c1[nH][nH]c(=O)c2cc(N3CCCC3)ccc12 | inactive
40 | COc1ccc(C(=O)Nc2ncc3c(n2)-c2ccccc2CC3)cc1 | inactive
41 | Cc1c(NC(=S)NCc2ccc(F)cc2)cccc1[N+](=O)[O-] | 15.8 µM (active)
42 | Cc1ccccc1OCC(=O)Nc1ccc(S(=O)(=O)N2CCOCC2)cc1 | inactive
43 | COC(=O)/C=C\C(=O)Nc1cccc([N+](=O)[O-])c1 | 1.26 µM (active)
44 | Cc1ccccc1OCC(=O)Nc1nnc(S(=O)(=O)N2CCCC2)s1 | inactive

Row | Compound | Potency
45 | CCn1nc(NC(=O)c2ccco2)c2cc3ccc(C)cc3nc21 | inactive
46 | CCC(C(=O)NCCC(C)C)N(Cc1ccccc1Cl)C(=O)c1snc(C(N)=O)c1N (stereo not given) | inactive
47 | Cc1c(C(C)(C)O)[nH]c2ccc(C#N)cc12 | inactive
48 | O=C(NCCOc1ccccc1)c1ccccc1 | inactive
49 | COc1cc(/C=N/O)cc(Br)c1OS(=O)(=O)c1ccc(C)cc1 | 11.2 µM (active)
50 | CCCc1cc(-c2n[nH]c(=S)n2CC)c2ccccc2n1 | inactive
51 | CC1CC(=S)Nc2ccccc2N1Cc1ccccc1 (stereo not given) | 3.16 µM (active)
52 | Cc1ccccc1NCC(=O)N/N=C\c1ccc([N+](=O)[O-])s1 | inactive
53 | CC(C)=CCN1CCN(Cc2cc3ccccc3[nH]2)CC1CCO (stereo not given) | inactive
54 | Cc1cc(C(=O)CSc2nc(N)cc(=O)[nH]2)c(C)n1CCc1ccc(Cl)cc1 | inactive
55 | Cn1c(=O)c(=O)n(C)c2cc(S(=O)(=O)CCC(=O)N3CCCCC3)ccc21 | inactive
56 | Cc1ccc(CC2S/C(=C(/C#N)C(=O)N3CCOCC3)N(c3ccccc3)C2=O)cc1 (stereo not given) | inactive
57 | CCC1C/C(=C/c2cccs2)C(=O)/C(=C/c2cccs2)C1 (stereo not given) | inactive
58 | CC(Oc1ccc(Br)cc1Br)C(=O)NC1CCCC1 (stereo not given) | inactive
59 | Cc1cccc(NC(=S)NC(=O)c2ccc(Br)o2)c1 | inactive
60 | COc1cc2ccccc2cc1C(=O)Nc1ccc(NC(=O)c2cccs2)cc1 | inactive
61 | COc1ccc(CNC(=O)C(C)NCc2ccccc2Cl)cc1 (stereo not given) | inactive
62 | NC(=O)Cc1ccc2c(c1)[nH]c1ccccc12 | inactive
63 | C=C(C(C)=O)C(O)c1ccc([N+](=O)[O-])cc1 (stereo not given) | 10 µM (active)
64 | COC(=O)c1c(NC(=O)COc2ccc(Cl)cc2Cl)sc2c1CC(C)(C)NC2(C)C | 22.4 µM (active)
65 | O=C(Nc1ccn(Cc2ccccc2)n1)c1n[nH]c([N+](=O)[O-])c1Cl | 11.2 µM (active)
66 | Clc1ccccc1-c1cc(NCCN2CCOCC2)ncn1 | inactive

Row | Compound | Potency
67 | CCOCC(=O)Nc1sc2c(c1C(=O)OCC)CCCC2 | inactive
68 | CN(C)Cc1c(O)ccc2c(=O)c(-c3ccccc3Cl)coc12 | inactive
69 | CC(=O)NCCc1nc2cc(NC(=O)c3ccccc3)ccc2n1C | inactive
70 | COc1ccc(COC(=O)c2ccc(Cl)c(S(=O)(=O)N3CCOCC3)c2)cc1F | inactive
71 | COc1ccc(C(=O)CSc2nnc(COc3ccccc3)n2Cc2ccco2)cc1 | inactive
72 | COc1ccc(N(CC(=O)NCc2ccc(F)cc2)C(=O)CCC(=O)Nc2nccs2)cc1 | inactive
73 | CC(C)CC(O)C1CCN(C(=O)CCc2nnc(-c3ccc4c(c3)OCO4)o2)CC1 (stereo not given) | inactive
74 | COc1ccc(S(=O)(=O)N2CCOCC2)cc1C(=O)Nc1nc2ccccc2s1 | inactive
75 | COc1cc([C@H](Cc2ccccc2)NC(C)=O)oc(=O)c1 | 11.2 µM (active)
76 | CCOC(=O)c1c(S(=O)(=O)Nc2cccc(Cl)c2)c(C)n(C)c1C | inactive
77 | CCC1CCCCN1C(=O)CSc1nc2c(c(=O)n1C)SC(C)C2 (stereo not given) | inactive
78 | COC(=O)c1cc(NS(=O)(=O)c2ccc3c(c2)c(=O)n(C)c(=O)n3C)cc(C(=O)OC)c1 | inactive
79 | Cc1ccc(CN2CCNC(=O)C2CC(=O)NCc2csc(C(C)C)n2)cc1 (stereo not given) | inactive
80 | Nc1nc(-c2ccccc2)cc(-c2ccccc2)n1 | inactive
81 | COc1cccc(CNC(=O)COc2cc(O)c3c(c2)OC(C)(C)CC3=O)c1 | inactive
82 | Nc1ccc(Oc2ccc(Cl)cc2)cc1 | inactive
83 | CCOC(=O)C1(CCOC)CCN(Cc2cc3ccccc3s2)CC1 | inactive
84 | CC(C)c1ccc(S(=O)(=O)NC2CCCC2)cc1 | inactive
85 | Oc1ccccc1/C=N/n1c(-c2cccs2)n[nH]c1=S | inactive
86 | COc1ccc(NC(=O)NNC(=O)COc2cc(C)c(Cl)c(C)c2)c(OC)c1 | inactive
87 | O=C(O)/C=C/c1ccc2c(c1)OCCO2 | inactive
88 | Cc1csc(=NC(=O)c2ccccc2)n1CCO | inactive

Row | Compound | Potency
89 | COC(=O)c1cc(NC(=O)c2cccnc2)ccc1N1CCOCC1 | inactive
90 | COC(=O)c1ccc(COC(=O)c2cnc(Cl)c(Cl)c2)cc1 | inactive
91 | CN1CCN(CCCNC(=O)c2ccc(/C=C3\Oc4ccccc4N(Cc4ccc(Cl)cc4)C3=O)cc2)CC1 | 11.2 µM (active)
92 | Cc1cccc(C(=O)NCCCN(C)CCCNC(=O)c2cccc(C)c2)c1 | inactive
93 | CCCn1c2ccccc2c2cnn(CC(=O)NCCCN3CCCCC3CC)c(=O)c21 (stereo not given) | inactive
94 | CCC(O)CNc1nc(-n2nc(C)cc2C)nc2sc3c(c12)CC(C)(C)OC3 (stereo not given) | 3.98 µM (active)
95 | O=C(C1CC1)N1N=C(c2ccc(Br)cc2)CC1(O)C(F)(F)F (stereo not given) | inactive
96 | Cc1cccc(N2CCN(C(=O)CN(C)S(=O)(=O)c3ccc4c(c3)CCC(=O)N4)CC2)c1C | inactive
97 | O=C(Nc1cccc(Cl)c1N1CCOCC1)c1cccnc1 | inactive
98 | O=C(Nc1ccccc1)c1ccco1 | inactive
99 | O=C(COc1ccccc1)NCCc1nc2ccccc2[nH]1 | inactive
100 | CCOC(=O)c1c(NC(=O)c2ccc(Br)o2)sc2c1CCCC2 | inactive
101 | Cc1cc2cc(CNC(=O)c3ccc(S(=O)(=O)N4CCOCC4)cc3)ccc2[nH]1 | inactive
102 | O=C(C[C@H]1C(=O)N(c2ccc(F)c(F)c2)C[C@@H]1Cc1ccccc1)Nc1ccccc1 | inactive
103 | Cc1ccc(NC(=O)Nc2cccnc2)cc1 | inactive
104 | O=C(N/N=C/c1ccccc1O)/C(=C/c1ccccc1)CCO | 1.12 µM (active)
105 | COc1ccc(N2CCC(CNC(=S)Nc3c(C)cccc3C)C2)cc1 (stereo not given) | 2.24 µM (active)
106 | O=C(Nc1cccc(F)c1)NC1CCCCCCC1 | inactive
107 | O=C(/C=C/c1cccc([N+](=O)[O-])c1)N1CCN(Cc2ccccc2)CC1 | inactive
108 | COc1nnc(-c2ccc(C)c(S(=O)(=O)N(C)C)c2)c2ccccc12 | inactive
109 | CN1CCN(C(=O)c2cnn(-c3ccccc3)c2NC(=O)c2ccc([N+](=O)[O-])cc2)CC1 | inactive
110 | S=C(NCCCc1ccccc1)Nc1ccc(Br)cc1 | 10 µM (active)
